MCL1 BIM primary – disrupts human MCL1 binding to BIM-BH3 peptide. Q07820. GST-MCL1 / FITC-Bim-BH3 fluorescence polarization. inhibition, % at 10.9 µM. 320,000 compounds, 0.68% hits;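 active = inhibition above the mean inhibition of all tested compounds plus 3 SD, set per campaign, cut at about 40% in these data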;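 note: 0% = DMSO wells and 100% = unlabeled Bim-BH3 peptide control; higher means more loss of mP so more displacement of Bim peptide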
eLon inh – inhibits E. coli Lon protease | 360,000 compounds, 0.42% hits | purified E. coli Lon protease, fluorescence polarization | AID 602123 | inhibition, % at 7.94 µM | P0A9M0; in the data active = inhibition above about 13%, passing the limit was not always enough;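 note: 0% = enzyme with probe and DMSO and 100% = no enzyme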
GLD-1 RNA inh – GLD-1-TGE RNA interaction inhibition (C. elegans); AID 2280; purified GLD-1 + fluorescein TGE RNA, fluorescence polarization; inhibition, % at 5.96 µM; Q17339; 320,000 compounds, 0.44% hits;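 active = percent inhibition above a per-plate cutoff, the plate mean of test compounds plus 3 SD, cut at about 30% in these data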;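 note: 0% = DMSO wells with GLD-1 and probe and 100% = wells lacking GLD-1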
MEX-5 binding – C. elegans MEX-5 TCR-2 RNA binding activity; Q9XUB2; MEX-5/FITC-TCR2 RNA binding, fluorescence polarization; active compounds read low; activity score (negative = inhibition of binding), % at 10 µM; 300,000 compounds, 0.38% hits; AID 1832;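 active = inhibition past about -25% in most replicates, and total fluorescence under double the plate's negative control median, limit read from the data; inconclusive = replicates evenly split on the limit, or fluorescence at least double controls; inactive = too little inhibition in most replicates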;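 note: 0% = DMSO and -100% = 5 µM competing unlabeled TCR2 RNA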
EBV gp42 block – inhibitors of Epstein-Barr virus glycoprotein 42; Q1HVG2; Fluorescence polarization binding assay, mP read-out; inhibition, % (tested at 21.74 µM); 220,000 compounds, 0.42% hits; AID 1085; in the data active = inhibition above about 50%
Target sequence (Q1HVG2 whole entry, looked up): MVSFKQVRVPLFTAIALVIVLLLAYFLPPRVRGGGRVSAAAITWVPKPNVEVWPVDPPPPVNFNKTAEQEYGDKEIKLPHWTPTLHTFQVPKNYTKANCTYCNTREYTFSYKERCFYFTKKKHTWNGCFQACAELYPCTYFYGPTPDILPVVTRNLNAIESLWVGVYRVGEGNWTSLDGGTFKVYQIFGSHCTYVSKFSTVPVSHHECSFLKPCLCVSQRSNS
BCLXL inh – Bcl-xL (human) inhibition; Q07817; GST-Bcl-xL / FITC-Bim BH3 peptide fluorescence polarization; inhibition, % at 10.9 µM; 320,000 compounds, 0.7% hits; AID 2129;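 active = inhibition above the mean of all tested compounds plus 3 SD, cutoff set per campaign, cut at about 30% in these data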;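 note: 0% = DMSO wells and 100% = unlabeled Bim-BH3 peptide competitor; inhibitors lower millipolarization by displacing the labeled peptide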
Target sequence (Q07817 whole entry, looked up): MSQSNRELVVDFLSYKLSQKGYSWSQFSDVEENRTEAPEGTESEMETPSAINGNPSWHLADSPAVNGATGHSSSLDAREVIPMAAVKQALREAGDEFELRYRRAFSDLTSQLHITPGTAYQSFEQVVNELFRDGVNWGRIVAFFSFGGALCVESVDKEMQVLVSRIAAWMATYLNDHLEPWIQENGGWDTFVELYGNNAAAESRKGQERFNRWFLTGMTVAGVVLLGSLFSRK
An asterisk follows results filed as active; ? = inconclusive; · = no result shown; + = active, no number. Shown are actives, neighbours in structure and some others; about 1.5% of the full set was active somewhere.

SMILES | MCL1 BIM primary | eLon inh | GLD-1 RNA inh | MEX-5 binding | EBV gp42 block | BCLXL inh
O=C(Nc1ncccc1O)c1cccc(S(=O)(=O)N2CCc3ccccc32)c1 | 6 | 7 | 3 | 0 | -10 | 5
Cc1cccn2c(=O)c3cc(C(=O)NCc4ccco4)c(=N)n(CCOCCO)c3nc12 | 43* | -4 | 24 | -8 | 75* | 55*
O=C(NCc1cc(C(F)(F)F)ccc1Cl)c1cccc2c1C(=O)c1ccc(N3CCC(N4CCCCC4)CC3)cc1S2(=O)=O | · | -73 | · | · | · | ·
O=C(NC(NC(=S)Nc1ccc(Cl)cc1Cl)C(Cl)(Cl)Cl)c1cccc([N+](=O)[O-])c1 (stereo unspecified) | 7 | -5 | 8 | 3 | 60* | -1
COc1ccc(C(=O)NC(=S)NNC(=O)c2cnccn2)cc1 | 2 | 2 | -4 | -3 | -6 | -2
COc1ncccc1-c1nnn(-c2ccc(F)cc2)n1 | 6 | 6 | 4 | 2 | -5 | 1
COc1ccc(CNc2nc3ccccc3n2C)c(OC)c1 | 0 | 3 | 8 | 1 | -11 | 1
O=C(OCc1cccc(C(F)(F)F)c1)c1ccc[nH]c1=O | -1 | 0 | 2 | -6 | · | 3
COc1cc(NC(=O)c2cc(OC)c(OC)c(OC)c2)cc(-n2cnnn2)c1 | -10 | -2 | -1 | 1 | · | -2
O=C(O)c1cc(O)c2c(c1)[C@@H]([C@H]1c3cc(C(=O)O)cc(O)c3C(=O)c3c(O[C@@H]4O[C@H](CO)[C@@H](O)[C@H](O)[C@H]4O)cccc31)c1cccc(OC3O[C@H](CO)[C@@H](O)[C@H](O)[C@H]3O)c1C2=O (stereo partly specified) | 114* | -8 | 30 | -100* | · | 97*
Cc1ccc(/C=N/Nc2ncnc3nc[nH]c23)cc1 | 2 | -4 | 4 | -26* | 0 | 3
Cc1ccc(-n2c(C)nc3c(cnn3-c3ccc(F)cc3)c2=O)cc1C | 0 | 1 | 4 | 0 | -13 | -6
CC(CCc1ccccc1)NC(=O)C1CCN(C(=O)c2sccc2-n2cccc2)CC1 (stereo unspecified) | -3 | -3 | 2 | 2 | 5 | 72*
O=C(/C=C/c1ccc(OCCCF)cc1)Nc1ccnc(-c2ccncc2)n1 | 4 | -2 | 4 | -3 | -2 | 8
CCCCCCc1ccc(N2C[C@H](C)[C@@H](CC(=O)NCc3ccccc3)C2=O)cc1 | 5 | -4 | 41* | 3 | · | 7
Cc1cc2cc(CNC(=O)c3cccc([N+](=O)[O-])c3)ccc2n1C | 6 | 8 | 10 | -1 | -16 | 6
COc1ccc2c3c(cccc13)OCC2=O | 30 | 2 | 16 | -3 | -1 | 31*
Cc1ccc(C(=O)N2CCOCC2)cc1[N+](=O)[O-] | -4 | -2 | -5 | 4 | 12 | 3
Cc1ccc(NC(=O)CSCc2cc(=O)n3cc(C)sc3n2)cc1 | -1 | -10 | 6 | 1 | · | 2
COc1ccc(NC(=O)C/C(C)=N/NC(=O)c2cccs2)c([N+](=O)[O-])c1 | 9 | 0 | 9 | 0 | · | 7
NC(=S)n1[nH]c(-c2ccc([N+](=O)[O-])cc2)c(N=Nc2cccc([N+](=O)[O-])c2)c1=O | · | 6 | · | -1 | 100* | ·
O=C(NC1CC1)c1cc(-c2ccco2)nc2ccccc12 | · | -1 | · | 0 | 84* | ·
CCOc1ccc(N2C(=O)S/C(=C\c3cccn3C)C2=O)cc1 | -14 | -26 | 0 | -30* | -10 | -4
COc1cc(OC)c(C2C(C(=O)O)c3ccccc3C(=O)N2C)cc1OC (stereo unspecified) | 8 | -7 | 0 | 1 | -16 | 7
CCCOc1ccc(/C=c2\sc3nc(-c4ccco4)nn3c2=O)cc1OCC | 17 | -11 | 3 | -67* | 36 | 3
SMILES | MCL1 BIM primary | eLon inh | GLD-1 RNA inh | MEX-5 binding | EBV gp42 block | BCLXL inh
N#CCN(C(=O)COC(=O)CCCNC(=O)c1ccc(Cl)cc1)c1ccccc1 | 5 | -3 | 1 | · | · | 2
CCOc1ccc(N(C(=O)c2ccc(S(=O)(=O)N3CCCC3)cc2)C2C=CS(=O)(=O)C2)cc1 (stereo unspecified) | 7 | -1 | -1 | 1 | · | 9
Cc1ccc2c(c1)-n1c(nc3cc(Cl)ccc3c1=O)C(CC(C)C)NC2=O (stereo unspecified) | · | · | 4 | · | · | ·
CCCCCC(=O)N1C[C@H](O)[C@@H](n2cc(COC(=O)c3ccccc3)nn2)C[C@@H]1c1ccc(Cl)cc1 | · | -6 | · | · | · | ·
O=C(/C=C/c1ccc(O)c(O)c1)OCCc1ccccc1 | 33 | 0 | 6 | -1 | · | 18
Cc1ccccc1-c1cccc([C@@H]2C[C@H]3[C@H](CON3C)CN2S(=O)(=O)c2ccccc2C)c1 | · | -3 | · | · | · | ·
